Hit rate of the full screen: of about 190,000 compounds, about 200 (0.11%) were called active. Cut-off read from the data, not from the text of the source: active = inhibition above about 40%. The sample as a whole holds a higher share of actives than the screen did.
biological target: Induced myeloid leukemia cell differentiation protein Mcl-1 (Homo sapiens) (UniProt Q07820); assay: inhibitors of Bim peptide binding to Mcl-1, primary screen, biochemical, bead-based flow cytometry, multiplex (AID 1009); conditions: Bim peptide-Mcl-1 binding, at 10 µM, active compounds read high;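 note: 0% = no compound tracer wells and 100% = peptide blocker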
Sequence (Q07820 whole entry, looked up): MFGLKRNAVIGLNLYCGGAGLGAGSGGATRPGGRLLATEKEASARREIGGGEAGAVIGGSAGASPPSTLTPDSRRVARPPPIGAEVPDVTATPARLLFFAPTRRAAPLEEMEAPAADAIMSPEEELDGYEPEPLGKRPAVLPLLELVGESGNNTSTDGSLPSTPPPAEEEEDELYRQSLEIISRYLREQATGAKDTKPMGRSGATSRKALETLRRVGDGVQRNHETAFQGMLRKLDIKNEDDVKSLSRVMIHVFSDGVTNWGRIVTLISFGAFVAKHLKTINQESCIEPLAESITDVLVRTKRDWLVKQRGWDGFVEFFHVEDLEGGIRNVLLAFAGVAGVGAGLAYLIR

inhibition, inactive:
O=C(O)Cc1ccc(NCc2ccccc2Cl)cc1 -2%
O=C(c1ccc(OC2CCN(Cc3ccccn3)CC2)cc1)N1CCCCCC1 -4%
O=C(NC(=S)NC1CCSC1=O)c1ccccc1F (stereo not given) 0%
Cc1cc(C)nc(Nc2ncn[nH]2)n1 1%
O=C(/C=C/c1ccccc1)Oc1coc(CSc2ncccn2)cc1=O 0%
Cc1n[nH]c(=O)nc1N/N=C/c1cccs1 -1%
COc1ccc(N2CCN(C(=O)C3CCN(S(=O)(=O)c4ccc(C)cc4)CC3)CC2)cc1 0%
Cc1cc(OCCN2CCCC2)cc(C(C)C)c1 -3%
O=C1CCC/C(=N\NC(=O)NC2CCCCC2)C1 1%
Cc1[nH]c2ccccc2c1SCC(=O)Nc1nccs1 -1%
COc1cccc(NC(=O)CS(=O)(=O)c2cn(CC(=O)N3CCOCC3)c3ccccc23)c1 1%
COc1ccc2oc(=O)c(C(=O)N3CCCC3)cc2c1 3%
CCC1(CC)NC(=O)N(Cc2nc3ccccc3s2)C1=O -2%
CCCCn1nc(C(=O)OCC(=O)Nc2sccc2C(N)=O)c2ccccc2c1=O -1%
CC(C)C(=O)NCc1cc(-c2ccc(Cl)cc2)no1 -2%
Cc1ccccc1NC(=O)Cn1c(=O)n(CC2CCCO2)c(=O)c2ccccc21 (stereo not given) -1%
CC1(C)CC(=O)C(CC(=O)N2CCC(Cc3ccccc3)CC2)C(=O)C1 1%
O=[N+]([O-])c1ccc(F)cc1Oc1nc(-c2cccnc2)nc2ccccc12 4%
C#CCOCCOCCOCCNc1nc(N2CCN(C(=O)[C@H](CCC(=O)O)n3cc(C(N)CO)nn3)CC2)nc(N2CCN(C(=O)[C@H](Cc3ccc(O)cc3)n3cc(C(N)[C@H](C)CC)nn3)CC2)n1 (stereo not given in full) 0%
C=C(C)C1CC=C(C)/C(=N\NC(=O)CNc2ccccc2OC)C1 (stereo not given) 0%
CN1CCN(CCNC(=O)Nc2ccc([N+](=O)[O-])cc2)CC1 -3%
COc1ccc(Cl)cc1NC(=O)COC(=O)C(CC(C)C)N1C(=O)C2CC=CCC2C1=O (stereo not given) -1%
CC1(C)CC(=O)C(C2c3ccccc3S(=O)(=O)c3ccccc32)C(=O)C1 -1%
Cc1c(Cc2ccccc2)c(=O)oc2cc(OCC(N)=O)ccc12 0%
Cc1cc(=O)oc2c1c(C)nn2-c1ccc(Cl)cc1 2%
CN(C)C(=O)c1cccn(Cc2cccc(C(F)(F)F)c2)c1=O 0%
COCCNC(=O)NC(=O)COC(=O)C1(c2ccc(Cl)cc2)CC1 0%
O=c1[nH]c(CN2CCOCC2)nc2scc(-c3ccccc3)c12 0%
CCOc1cccc(/C=C/c2ccc3ccccc3n2)c1OC(C)=O 0%
Cc1ccc(C(=O)NC(=S)Nc2ccc3[nH]c(=O)[nH]c3c2)cc1C -2%
COc1ccc(C(=O)C2CCCN(Cc3cccn3-c3ccccn3)C2)c(C)c1 (stereo not given) 0%
CC(=O)Nc1ccc(-c2csc(NC=C3C(=O)OC(C)(C)OC3=O)n2)cc1 -8%
O=C(O)c1ccc2c3c(cccc13)C(=O)N(OS(=O)(=O)c1ccccc1)C2=O 1%
Cc1ccc(S(=O)(=O)NCC(=O)OCC(=O)N2CCc3ccccc32)cc1 -6%
Cc1ccc(-c2ccc(/C=N/NC(=O)CN3CCOCC3)o2)cc1[N+](=O)[O-] -1%
COc1ccc([N+](=O)[O-])cc1NC(=O)CC1SC(=Nc2cccc(C)c2C)N(/N=C(\C)c2ccc(C)cc2)C1=O (stereo not given) -1%
COCCn1c(=NC(=O)c2ccccc2[N+](=O)[O-])sc2cc(S(C)(=O)=O)ccc21 -2%
CCOC(=O)c1cc2c(nc1NC(=S)Nc1ccccc1)CC(C)(CC)OC2 (stereo not given) -5%
COc1cc(NC(=O)COC(=O)c2cnc(C)cn2)c(C)cc1[N+](=O)[O-] 0%
Cc1ccc2c(c1)C1CN(C)CCC1N2C(=S)Nc1ccc(OC(F)F)cc1 (stereo not given) -1%
Cc1cc(NC(=O)CSCc2ccccc2C)no1 0%
O=S(=O)(c1ccc(F)cc1)N1CCN(C(=S)NCc2ccco2)CC1 -6%
CCCNC(=O)NC(=O)COC(=O)CC(NC(N)=O)c1ccc(Cl)cc1 (stereo not given) -8%
N#C/C(C(=S)Nc1ccccc1)=C1/NN=C(N2CCOCC2)N1c1ccccc1 0%
Cc1nn(CC(=O)NCc2ccccn2)c(C)c1[N+](=O)[O-] 0%

From PubChem BioAssay AID1009 (NMMLSC, 2008)
